Growth data for 11 compounds are collected here from PubChem BioAssay (NCI).

Some test systems named below: NCI-H23 lung; HOP-92 NSCLC; NCI-H522 lung; A549/ATCC NSCLC.
Common to all, as to test: NCI-60 one-dose screen, 48 h (100 = growth as untreated, 0 = no growth, -100 = all killed)
For a further assay, the system named is NCI-H226 lung. Conditions: 10 µM unless noted.
A further assay deals with NCI-H322M lung. Conditions: 10 µM unless noted.
The test system of a further assay is HOP-62 NSCLC. Conditions: 10 µM unless noted.
Another assay relates to NCI-H460 lung. The following applies: 10 µM unless noted.
For another assay, the system named is 786-0 renal. The following applies: 10 µM unless noted.
The next assay relates to COLO 205 colon. Conditions: 10 µM unless noted.

Where “and” joins values, the source holds several entries; their conditions need not be identical. Equal entries are not always repeated. This is part of a sample that, as a whole, favours compounds with a hit. Of some 83,000 tested, about 20% had one in any assay.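 In brief: 96-well plates, 48 h treatment, single concentration, percent growth endpoint.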 Calls of active or inactive are those of the source. How the source made its calls: active means growth percent below 10; inactive means the rest.

Regarding `OC(CNc1ccnc2cc(Cl)ccc12)CNc1ccnc2cc(Cl)ccc12`, the growth is 72% (inactive) in the assay with NCI-H23 lung (10 µM unless noted); 39.3% (inactive) with NCI-H226 lung; 52.1% (inactive) in the assay on NCI-H322M lung; 98.7% (inactive) in the assay with HOP-62 NSCLC; 63.5% (inactive) in the assay on NCI-H460 lung; 77.6% (inactive) in the assay with HOP-92 NSCLC (10 µM unless noted). Also, the growth in the assay on NCI-H522 lung (10 µM unless noted) was -3.14% (active); in the assay on A549/ATCC NSCLC (10 µM unless noted) it was 95.3% (inactive); in the assay with 786-0 renal it was 95.5% (inactive); in the assay with COLO 205 colon, -55.4% (active).

Consider `CNc1ccc2c(c1)c1ccccc1n2C`, for which the growth was 85.2% (inactive) with NCI-H23 lung (10 µM unless noted); 101% (inactive) in the assay with NCI-H226 lung; 98.4% (inactive) in the assay on NCI-H322M lung; 100% (inactive) with HOP-62 NSCLC; 108% (inactive) in the assay with NCI-H460 lung; 99.5% (inactive) with HOP-92 NSCLC (10 µM unless noted). For the same compound, the growth was 92.4% (inactive) with NCI-H522 lung (10 µM unless noted), 105% (inactive) in the assay on A549/ATCC NSCLC (10 µM unless noted), 105% (inactive) in the assay on 786-0 renal and 111% (inactive) with COLO 205 colon.

Take `Cn1c2c(c3ccccc31)CCN1C[C@@H]3CCCC[C@H]3C[C@@H]21`: the growth is 14.4% (inactive) in the assay on NCI-H23 lung (10 µM unless noted); 32.3% (inactive) with NCI-H226 lung; 6.3% (active) with NCI-H322M lung; 40.7% (inactive) in the assay on HOP-62 NSCLC; 0.684% (active) in the assay with NCI-H460 lung; 33.4% (inactive) with HOP-92 NSCLC (10 µM unless noted). Besides, the growth in the assay with NCI-H522 lung (10 µM unless noted) was 6.33% (active); in the assay on A549/ATCC NSCLC (10 µM unless noted), 23.1% (inactive); with 786-0 renal, -12.7% (active); with COLO 205 colon, -59.2% (active).

Take `C=C(Cl)C(=NC(C)(C)C)Nc1ccccc1C`: the growth is 98.8% (inactive) in the assay with NCI-H23 lung (10 µM unless noted); 102% (inactive) with NCI-H226 lung; 109% (inactive) in the assay with NCI-H322M lung; 92.4% (inactive) with HOP-62 NSCLC; 106% (inactive) with NCI-H460 lung; 84.9% (inactive) in the assay with HOP-92 NSCLC (10 µM unless noted). For the same compound, the growth with NCI-H522 lung (10 µM unless noted) was 67.7% (inactive); in the assay on A549/ATCC NSCLC (10 µM unless noted), 111% (inactive); in the assay with 786-0 renal, 97.9% (inactive); in the assay on COLO 205 colon, 55.2% (inactive).

Take `CC(C)(C)c1ccc(O)c(C2CCCCC2)c1`: the growth is 98% (inactive) in the assay with NCI-H23 lung (10 µM unless noted); 104% (inactive) with NCI-H226 lung; 105% (inactive) in the assay on NCI-H322M lung; 107% (inactive) in the assay on HOP-62 NSCLC; 107% (inactive) in the assay with NCI-H460 lung; 96.6% (inactive) in the assay on HOP-92 NSCLC (10 µM unless noted). Further, the growth with NCI-H522 lung (10 µM unless noted) is 83.6% (inactive); in the assay on A549/ATCC NSCLC (10 µM unless noted) it was 95.9% (inactive); in the assay on 786-0 renal, 99.8% (inactive); in the assay on COLO 205 colon, 103% (inactive).

In the case of `COc1cc(NS(C)(=O)=O)ccc1Nc1c2ccccc2nc2ccccc12`, the growth with NCI-H23 lung (2.5 µM) was 8.63% (active); in the assay with NCI-H23 lung (10 µM), -3.53% (active) [middle of 4 runs]; in the assay on NCI-H226 lung it was -8.63% [2.5 µM] (active); in the assay on NCI-H322M lung, 83.9% [2.5 µM] (inactive); with HOP-62 NSCLC, 18.2% [2.5 µM] (inactive); with NCI-H460 lung, 4.6% [2.5 µM] (active). For the same compound, the growth was 9.79% (active) with HOP-92 NSCLC (2.5 µM); 42.5% (inactive) and 10.3% (inactive) in the assay on HOP-92 NSCLC (10 µM); 43% (inactive) with NCI-H522 lung (2.5 µM); -47.9% (active) and 4% (active) and 37.2% (inactive) in the assay on NCI-H522 lung (10 µM); 28.1% (inactive) in the assay on A549/ATCC NSCLC (2.5 µM); 12.9% (inactive) [middle of 4 runs] in the assay with A549/ATCC NSCLC (10 µM). Besides, the growth with 786-0 renal was -3.06% [2.5 µM] (active); in the assay on COLO 205 colon it was 39.7% [2.5 µM] (inactive).

For the compound `O[C@H]1[C@H]2c3cc4c(cc3CN3CCC(=C[C@@H]1O)[C@H]23)OCO4`, the growth in the assay with NCI-H23 lung (10 µM unless noted) was 15.3% (inactive); in the assay with NCI-H226 lung, 15.3% (inactive); in the assay with NCI-H322M lung, 18.5% (inactive); in the assay on HOP-62 NSCLC, 26.5% (inactive); with NCI-H460 lung it was 18.4% (inactive); in the assay with HOP-92 NSCLC (10 µM unless noted), -3.91% (active). In addition, the growth in the assay on NCI-H522 lung (10 µM unless noted) was 25% (inactive); in the assay on A549/ATCC NSCLC (10 µM unless noted), 19.1% (inactive); in the assay with 786-0 renal it was 31.9% (inactive); in the assay with COLO 205 colon, 9.67% (active).

With `O=C(Nc1cccc(Br)c1)Oc1ccc(Cl)c2cccnc12`, the growth in the assay with NCI-H23 lung (10 µM unless noted) is -8.8% [100 µM] (active); in the assay on NCI-H226 lung, 14.5% [100 µM] (inactive); with NCI-H322M lung, 82.3% [100 µM] (inactive); with HOP-62 NSCLC, 31% [100 µM] (inactive); with NCI-H460 lung it was 12.2% [100 µM] (inactive); in the assay on HOP-92 NSCLC (10 µM unless noted), 40.7% [100 µM] (inactive). The growth in the assay on NCI-H522 lung (10 µM unless noted) is -56.5% [100 µM] (active); with A549/ATCC NSCLC (10 µM unless noted), 23.6% [100 µM] (inactive); with 786-0 renal, 89.3% [100 µM] (inactive); in the assay on COLO 205 colon, 55.8% [100 µM] (inactive).

Take `CCCCCCCCCCCCCCCCN(CC)CC`: the growth in the assay on NCI-H23 lung (10 µM unless noted) is -93.1% (active); in the assay with NCI-H226 lung, -65.9% (active); in the assay with NCI-H322M lung, 14.5% (inactive); in the assay with HOP-62 NSCLC, -54.4% (active); with NCI-H460 lung it was 1.87% (active); in the assay on HOP-92 NSCLC (10 µM unless noted), -67.9% (active). The growth in the assay on NCI-H522 lung (10 µM unless noted) is -82.4% (active); in the assay on A549/ATCC NSCLC (10 µM unless noted), -69.5% (active); with 786-0 renal it was -86.1% (active); with COLO 205 colon, -62.5% (active).

With `S=C(NCCNC(=S)[S][Sn]([c]1ccccc1)([c]1ccccc1)[c]1ccccc1)[S][Sn]([c]1ccccc1)([c]1ccccc1)[c]1ccccc1`, the growth was -68.6% (active) with NCI-H23 lung (10 µM unless noted); -95.4% (active) with NCI-H226 lung; -99.4% (active) with NCI-H322M lung; -100% (active) in the assay with HOP-62 NSCLC; -86.8% (active) with NCI-H460 lung; -87.3% (active) in the assay with HOP-92 NSCLC (10 µM unless noted). Besides, the growth was -93.2% (active) with NCI-H522 lung (10 µM unless noted), -98.8% (active) with A549/ATCC NSCLC (10 µM unless noted), -94% (active) with 786-0 renal and -91.3% (active) in the assay on COLO 205 colon.

Take `N#Cc1ccc([N+](=O)[O-])o1`: the growth was 112% (inactive) in the assay on NCI-H23 lung (10 µM unless noted); 94.1% (inactive) in the assay with NCI-H226 lung; 106% (inactive) in the assay with NCI-H322M lung; 96.7% (inactive) with HOP-62 NSCLC; 107% (inactive) with NCI-H460 lung; 93.1% (inactive) in the assay with HOP-92 NSCLC (10 µM unless noted). Further, the growth with NCI-H522 lung (10 µM unless noted) was 77.1% (inactive); with A549/ATCC NSCLC (10 µM unless noted), 75.7% (inactive); in the assay on 786-0 renal it was 102% (inactive); in the assay with COLO 205 colon, 104% (inactive).
